Read-out in assay [1]: Urokinase-type plasminogen activator receptor (uPAR), PLAUR (gene 5329)
Kind of assay: BSK_4H_uPAR: BioMAP Diversity Plus: 4H Assay for Urokinase-type plasminogen activator receptor (uPAR) Biomarker Activity (AID 2283030). The following applies: primary human endothelial cells (HUVEC); actives raise or lower the signal. The method in brief:
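Endpoint derived via bidirectional curve fitting against DMSO baseline; readout was ELISA detection of uPAR on umbilical vein endothelial cells at 24 h post-treatment, with SRB-stained parallel cultures assessing cytotoxicity.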

Read-out in assay [2]: Vascular endothelial growth factor receptor 2 (Homo sapiens) (UniProt P35968)
Kind of assay: BSK_4H_VEGFRII: BioMAP Diversity Plus: 4H Assay for Vascular endothelial growth factor receptor 2 (VEGFR2) Biomarker Activity (AID 2283031). The following applies: primary human endothelial cells (HUVEC); actives raise or lower the signal. The method, boiled down: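 In this multiplexed HUVEC system, biomarker ELISA was performed after 24 h chemical exposure. Parallel SRB staining (TCA fixation, 560 nm) tracked cytotoxicity; DMSO served as baseline.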

Read-out in assay [3]: Vascular cell adhesion molecule 1 (VCAM1), VCAM1 (gene 7412)
Kind of assay: BSK_4H_VCAM1: BioMAP Diversity Plus: 4H Assay for Vascular cell adhesion molecule 1 (VCAM1) Biomarker Activity (AID 2283033).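 Also: cell-surface VCAM-1 protein measured by ELISA.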 The following applies: primary human endothelial cells (HUVEC); actives raise or lower the signal. The method in brief:
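ELISA read-out of VCAM-1 on human umbilical vein endothelium 24 hours after chemical dosing; gain or loss of signal was fitted relative to DMSO, with sulforhodamine B staining of parallel cultures flagging overt cytotoxicity.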

Read-out in assay [4]: Interferon-gamma inducible Protein 10 (IP10), CXCL10 (gene 3627)
The experiment in a line: BSK_BE3C_IP10: BioMAP Diversity Plus: BE3C Assay for Interferon-gamma inducible Protein 10 (IP10) Biomarker Activity (AID 2283034). The following applies: primary human bronchial epithelial cells; actives raise or lower the signal. The method, boiled down: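 Chemical is dosed onto human lung bronchial epithelial primary cells, cultures are incubated 24 h, and IP-10 is then quantified by ELISA. Gain or loss of signal is fitted in both directions relative to DMSO.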

Read-out in assay [5]: Monokine induced gamma interferon (MIG), CXCL9 (gene 4283)
Kind of assay: BSK_BE3C_MIG: BioMAP Diversity Plus: BE3C Assay for Monokine induced gamma interferon (MIG) Biomarker Activity (AID 2283035).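 Also: MIG protein measured by ELISA in BE3C cultures after 24 h of dosing.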 To be noted: primary human bronchial epithelial cells; actives raise or lower the signal. The method in brief: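 MIG level was determined by ELISA after 24 h chemical treatment of primary human bronchial epithelial cells. Values were fitted bidirectionally with DMSO as the negative control and activity baseline.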

Read-out in assay [6]: Transforming growth factor beta 1 (TGFb1), TGFB1 (gene 7040)
The experiment in a line: BSK_BE3C_TGFb1: BioMAP Diversity Plus: BE3C Assay for Transforming growth factor beta 1 (TGFb1) Biomarker Activity (AID 2283036;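 also: TGF-b1 protein level measured by ELISA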). To be noted: primary human bronchial epithelial cells; actives raise or lower the signal. The method, boiled down:
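Primary human lung bronchial epithelial cells; compound exposure 24 h; TGF-b1 by ELISA; bidirectional fit, DMSO baseline. Parallel SRB total-protein staining for cytotoxicity.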

Read-out in assay [7]: Plasminogen activator inhibitor-1 (PAI1), SERPINE1 (gene 5054)
Kind of assay: BSK_BE3C_PAI1: BioMAP Diversity Plus: BE3C Assay for Plasminogen activator inhibitor-1 (PAI1) Biomarker Activity (AID 2283037). The following applies: primary human bronchial epithelial cells; actives raise or lower the signal. The method, boiled down: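 Primary human lung bronchial epithelial cells; chemical dosing; 24 h; PAI-1 measured by ELISA; bidirectional fit referenced to DMSO as negative control.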

Read-out in assay [8]: urokinase plasminogen activator (uPA), PLAU (gene 5328)
Kind of assay: BSK_BE3C_uPA: BioMAP Diversity Plus: BE3C Assay for urokinase plasminogen activator (uPA) Biomarker Activity (AID 2283038).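 Also: uPA protein level quantified by ELISA in cell cultures; uPA read one day after compound addition.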 To be noted: primary human bronchial epithelial cells; actives raise or lower the signal. The method in brief: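 Using confluent primary human lung bronchial epithelial cultures, we dosed chemicals, waited 24 h, then ran a uPA ELISA, fitting bidirectionally against DMSO.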

Read-out in assay [9]: Urokinase-type plasminogen activator receptor (uPAR), PLAUR (gene 5329)
The experiment in a line: BSK_BE3C_uPAR: BioMAP Diversity Plus: BE3C Assay for Urokinase-type plasminogen activator receptor (uPAR) Biomarker Activity (AID 2283039).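 Also: uPAR protein level measured by ELISA on the cells; cells exposed to compound for one day before measurement.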 To be noted: primary human bronchial epithelial cells; actives raise or lower the signal. The method in brief: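 Human bronchial epithelial primary cells; chemical exposure 24 h; uPAR by ELISA; bidirectional fit vs DMSO control.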

Read-out in assay [10]: Interleukin-6 (IL6), IL6 (gene 3569)
The experiment in a line: BSK_CASM3C_IL6: BioMAP Diversity Plus: CASM3C Assay for Interleukin-6 (IL6) Biomarker Activity for (AID 2283040). The following applies: primary human coronary artery smooth muscle cells; actives raise or lower the signal.

Read-out in assay [11]: Tissue plasminogen activator (tPA), PLAT (gene 5327)
Kind of assay: BSK_BE3C_tPA: BioMAP Diversity Plus: BE3C Assay for Tissue plasminogen activator (tPA) Biomarker Activity (AID 2283041).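 Also: tPA level quantified by ELISA one day after compound addition.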 The following applies: primary human bronchial epithelial cells; actives raise or lower the signal. The method, boiled down:
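Primary human lung bronchial epithelial cultures receive test chemical; after 24 h, tPA is quantified by ELISA, and gain or loss of signal is fitted bidirectionally relative to DMSO baseline.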

Read-out in assay [12]: Interleukin-8 (IL8), CXCL8 (gene 3576)
The experiment in a line: BSK_CASM3C_IL8: BioMAP Diversity Plus: CASM3C Assay for Interleukin-8 (IL8) Biomarker Activity (AID 2283042).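 Also: IL-8 protein level quantified by ELISA.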 The following applies: primary human coronary artery smooth muscle cells; actives raise or lower the signal.

Read-out in assay [13]: Human Leukocyte Antigen - DR isotype (HLADR), HLA-DRA (gene 3122)
The experiment in a line: BSK_CASM3C_HLADR: BioMAP Diversity Plus: CASM3C Assay for Human Leukocyte Antigen - DR isotype (HLADR) Biomarker Activity (AID 2283043).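 Also: cell-surface HLA-DR protein level quantified by ELISA.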 To be noted: primary human coronary artery smooth muscle cells; actives raise or lower the signal.

Read-out in assay [14]: Macrophage colony-stimulating factor (MCSF), CSF1 (gene 1435)
The experiment in a line: BSK_CASM3C_MCSF: BioMAP Diversity Plus: CASM3C Assay for Macrophage colony-stimulating factor (MCSF) Biomarker Activity (AID 2283044).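 Also: M-CSF protein amount quantified by ELISA after 24 h exposure.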 To be noted: primary human coronary artery smooth muscle cells; actives raise or lower the signal.

Read-out in assay [15]: Low-density lipoprotein receptor (LDLR), LDLR (gene 3949)
Kind of assay: BSK_CASM3C_LDLR: BioMAP Diversity Plus: CASM3C Assay for Low-density lipoprotein receptor (LDLR) Biomarker Activity (AID 2283045).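 Also: LDLR protein level on the cell surface quantified by ELISA.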 The following applies: primary human coronary artery smooth muscle cells; actives raise or lower the signal.

Read-out in assay [16]: Monocyte Chemoattractant Protein-1 (MCP1), CCL2 (gene 6347)
The experiment in a line: BSK_CASM3C_MCP1: BioMAP Diversity Plus: CASM3C Assay for Monocyte Chemoattractant Protein-1 (MCP1) Biomarker Activity (AID 2283046).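 Also: MCP-1 level quantified by ELISA 24 h after dosing.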 To be noted: primary human coronary artery smooth muscle cells; actives raise or lower the signal.

A short description of assay [17]: BSK_CASM3C_Proliferation: Cell Proliferation Assessment in the BioMAP Diversity Plus: CASM3C Assay (AID 2283047).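 Also: sulforhodamine B total protein stain as relative cell number at 560 nm; sub-confluent cells exposed 48 h before staining; fitted both ways against DMSO so gain or loss of cell number.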 The following applies: primary human coronary artery smooth muscle cells.
Read-out in assay [18]: Monokine induced gamma interferon (MIG), CXCL9 (gene 4283)
The experiment in a line: BSK_CASM3C_MIG: BioMAP Diversity Plus: CASM3C Assay for Monokine induced gamma interferon (MIG) Biomarker Activity (AID 2283048).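 Also: MIG protein level measured by ELISA.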 The following applies: primary human coronary artery smooth muscle cells; actives raise or lower the signal.

Read-out in assay [19]: serum amyloid A (SAA), SAA1 (gene 6288)
The experiment in a line: BSK_CASM3C_SAA: BioMAP Diversity Plus: CASM3C Assay for serum amyloid A (SAA) Biomarker Activity (AID 2283049).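 Also: SAA protein level quantified by ELISA.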 To be noted: primary human coronary artery smooth muscle cells; actives raise or lower the signal.

Read-out in assay [20]: Human Leukocyte Antigen - DR isotype (HLADR), HLA-DRA (gene 3122)
Kind of assay: BSK_BE3C_HLADR: BioMAP Diversity Plus: BE3C Assay for Human Leukocyte Antigen - DR isotype (HLADR) Biomarker Activity (AID 2283032). The following applies: primary human bronchial epithelial cells; actives raise or lower the signal. The method in brief: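 ELISA read-out of HLA-DR on human lung bronchial epithelial primary cells, measured 24 h post-dosing. Both increases and decreases were scored relative to DMSO vehicle.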

This passage reports outcome and AC50 results from PubChem BioAssay (EPA / NIEHS).

SMILES strings stand for the structures. Active and inactive are the calls of the source. The calls were made as follows: active = hit-call score of the fitted dose curve at least 0.9, where 1 is the maximum; inactive = score below 0.9.

The AC50 is the concentration giving half of the maximal activity seen.

As to `CC(Cl)(Cl)C(=O)O`, the result in [1], in assay [2], in assay [3], in [4], in assay [5] and in assay [6] was inactive. The outcome in [7], in assay [8], in assay [9], in assay [10], in [11] and in assay [12] was inactive. The result in assay [13], in assay [14], in [15], in assay [16], in assay [17] and in [18] was inactive. In addition, the result in assay [19] was inactive.

As for `CCCCOCCOP(=O)(OCCOCCCC)OCCOCCCC`, the outcome in [1], in assay [2], in assay [3], in assay [4], in [5] and in assay [6] was inactive. Also, the result in assay [7], in assay [8], in [9], in assay [11], in assay [12] and in assay [13] was inactive. Also, the result in assay [14], in assay [15], in [16], in assay [17], in assay [18] and in [19] was inactive. In addition, the AC50 in assay [10] is 8.79 µM (active).

For `CCCCC(CC)COC(=O)c1c(Br)c(Br)c(Br)c(Br)c1C(=O)OCC(CC)CCCC` (stereo not drawn), the outcome in assay [1], in [2], in [3], in assay [4], in assay [5] and in assay [6] was inactive. In addition, the result in [7], in [8], in [9], in assay [10], in [11] and in assay [12] was inactive. Also, the outcome in assay [13], in assay [14], in assay [15], in assay [16], in assay [17] and in [18] was inactive. Moreover, the AC50 in [19] was 14.7 µM (active).

For `N#Cc1cc([N+](=O)[O-])ccc1N`, the result in assay [1], in assay [2], in [3], in assay [4], in assay [5] and in assay [6] was inactive. The outcome in [7], in [8], in assay [9], in [10], in assay [11] and in assay [12] was inactive. Besides, the result in assay [13], in assay [14], in assay [15], in assay [16], in assay [17] and in assay [18] was inactive. Also, in assay [19], the result was inactive.

With `FC(F)(F)C(F)(C(F)(F)F)C(F)(F)C(F)(F)CC1CO1` (stereo not drawn), the result in assay [1], in assay [2], in assay [20], in assay [3], in assay [4] and in assay [5] was inactive. In addition, the result in [7], in assay [8], in [9], in assay [10], in assay [11] and in assay [12] was inactive. The outcome in assay [13], in assay [14], in assay [15], in assay [16], in [17] and in [18] was inactive. Also, the result in assay [19] was inactive.

Turning to `O=[N+]([O-])c1ccc(Cl)c(Cl)c1`, the result in assay [1], in [2], in [20], in assay [3], in assay [4] and in [5] was inactive. Moreover, the outcome in assay [6], in [7], in [8], in assay [10], in assay [11] and in assay [12] was inactive. The outcome in [13], in assay [14], in [15], in [16], in [17] and in assay [18] was inactive. For the same compound, the result in assay [19] was inactive.

Consider `CC(C)(C)c1ccc(O)cc1`, for which the result in assay [1], in [2], in assay [3], in assay [4], in assay [5] and in assay [6] was inactive. In addition, the result in assay [7], in assay [8], in assay [9], in [10], in assay [11] and in assay [12] was inactive. In addition, the result in [13], in assay [14], in [15], in assay [16], in assay [17] and in [18] was inactive. In addition, the outcome in assay [19] was inactive.
